Bioassay records: PubChem, National Center for Advancing Translational Sciences (NCATS)
The entries come from a sample that favours hits as a whole.
Giardia FBPA inh: qHTS Assay for Inhibitors of Fructose-1,6-bisphosphate Aldolase from Giardia Lamblia; Potency, µM (highest dose often 59.6 µM), inactives show at the top dose activity, negative = inhibition, most hits filed as inhibitors; purified Giardia FBPA; A8B2U2; actives 0.71% (n = 290,000); AID 2451, 2010; further: potency means the concentration at half of the fitted maximal effect; on the % scale 0 is the no-effect control and ±100 the full control effect; nearly all actives have a fitted effect of over 55% in size
Target sequence (A8B2U2 whole entry, looked up): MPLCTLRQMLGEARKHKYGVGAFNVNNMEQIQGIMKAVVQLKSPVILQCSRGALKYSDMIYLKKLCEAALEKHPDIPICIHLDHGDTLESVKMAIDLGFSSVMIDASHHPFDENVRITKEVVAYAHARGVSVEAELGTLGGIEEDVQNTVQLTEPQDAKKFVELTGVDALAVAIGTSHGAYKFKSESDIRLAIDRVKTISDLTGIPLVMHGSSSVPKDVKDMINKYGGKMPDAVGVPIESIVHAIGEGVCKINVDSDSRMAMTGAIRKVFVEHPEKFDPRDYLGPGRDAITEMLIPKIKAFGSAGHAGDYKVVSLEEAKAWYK
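Giardia FBPA (40 nM reagent) was preincubated 10 min at RT with compound (up to 57.5 uM final), then substrate plus GAPDH/TPI/NAD/arsenate coupling system with diaphorase/resazurin was added; resorufin fluorescence (525/598 nm) was read after 20 min.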
Shiga toxin inh: A qHTS for Small Molecule Inhibitors of Shiga Toxin. inhibition, % at 38.7 µM. Vero cells, Shiga toxin protein synthesis inhibition reporter. AID 2315, 2010. actives 9.2% (n = 290,000); in the data active means inhibition mostly above about 28%, no sharp cut-off; inactive means mostly below about 43%; further: 0% is about no effect
CHX counter: Cycloheximide Counterscreen for Small Molecule Inhibitors of Shiga Toxin. cell reporter, cycloheximide protein synthesis inhibition counterscreen. actives 12% (n = 300,000). max response, %; in the data active means max response mostly above about 13%, no sharp cut-off; inactive means mostly below about 14%; further: read at 38.3 µM for the half of the compounds with a filed dose; 0% is about no effect
LmPK inh: qHTS Assay for Inhibitors of Leishmania Mexicana Pyruvate Kinase (LmPK). purified LmPK, Kinase-Glo ATP luminescence, 1 h. Potency, µM (doses to about 57.5 µM), for the others: at the top dose activity change, negative = inhibition, actives largely listed as inhibitors. actives 0.37% (n = 290,000). AID 1721, 2009; further: potency means the concentration at half of the fitted maximal effect; on the % scale 0 is the no-effect control and ±100 the full control effect
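ATP generated from ADP (0.1 mM) and PEP (0.5 mM) by 0.1 nM LmPK over 1 h at room temperature (pH 7.2 imidazole buffer) was detected by coupled luciferase luminescence. Values were normalized to uninhibited and no-enzyme wells.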
TbPYK inhibitor: qHTS of Trypanosoma Brucei Inhibitors | Potency, µM (highest dose often 76.8 µM), for inactives: top-dose activity, negative = inhibition, hits mostly inhibitors | AID 624173, 2012 | TbPYK enzyme, Kinase-Glo Plus ATP luminescence, 45 min | actives 0.12% (n = 410,000) | pyruvate kinase (Trypanosoma brucei), Q57TT1; further: potency means the concentration at half of the fitted maximal effect; on the % scale 0 is the no-effect control and ±100 the full control effect; nearly all actives have a fitted effect of over 50% in size
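Luminescence from Kinase-Glo Plus, added after a 45-minute room-temperature reaction, served as the end-point read-out. The enzyme and substrate were preincubated with compound before ADP (130 uM final) initiated turnover. Concentration-effect curves came from normalized qHTS data.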
Sm TGR block: qHTS Assay for the Inhibitors of Schistosoma Mansoni Peroxiredoxins; Schistosoma mansoni thioredoxin glutathione reductase (TGR), Q962Y6; purified TGR, DTNB reduction, TNB absorbance 405 nm; Potency, µM (highest dose often 114 µM), without a hit: at the highest dose activity change, negative = inhibition, actives largely listed as inhibitors; actives 3% (n = 360,000); further: potency means the concentration at half of the fitted maximal effect; on the % scale 0 is the no-effect control and ±100 the full control effect; nearly all actives have a fitted effect of over 60% in size
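TGR 20 nM + NADPH 100 uM (dispensed conc.), cpd preinc 15 min RT; start with NADPH (500 uM addition) then DTNB (15 mM addition). Kinetic TNB absorbance, 405 nm filter. Four-parameter Hill fit across titration.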
* marks the source's active call; other numbers are inactive results. Unless noted, the call rests on the fitted dose curve; in most records, active means well fitted curve in the direction sought with a large enough effect; inconclusive means small, poorly fitted or top-dose-only effect, or another doubt; inactive means no such curve, though single readings can be large; an effect the other way counts as inactive or inconclusive.

Cc1cccc(C)c1OCc1cc(C(=O)NC2CCC2)no1 was read as Giardia FBPA inh 3%, Shiga toxin inh 37*, CHX counter 37*, LmPK inh -1%, TbPYK inhibitor 5% and Sm TGR block 3%.
Screening O=C1C(C=Nc2ccccc2)=C(O)c2ccccc21 returned Giardia FBPA inh 2%, Shiga toxin inh 173*, CHX counter 29*, LmPK inh 3.5µM*, TbPYK inhibitor 0% and Sm TGR block -17%.
`O=C(CCC1N=C2c3ccccc3N=C(SCc3ccc(Cl)cc3)N2C1=O)N1CCN(c2ccccc2)CC1` (stereo not given) gave TbPYK inhibitor 2% and Sm TGR block 1%.
For O=C1CC(c2ccc(O[C@@H]3OC(CO)[C@@H](O)C(O)C3O)cc2)Oc2cc(O)ccc21 (stereo not given in full) the results were Giardia FBPA inh 2%.
Screening COc1ccccc1NC(=O)c1ccc(COc2ccccc2Br)o1 returned Giardia FBPA inh 2%, Shiga toxin inh 2, CHX counter -2, LmPK inh 0%, TbPYK inhibitor 2% and Sm TGR block -24%.
For CNC(=O)[C@H]1O[C@@H](n2cnc3c(NCc4ccc(N)cc4)ncnc32)[C@H](O)[C@H]1O the results were Giardia FBPA inh -1%.
For O=C(NCc1ccco1)/C(=C/c1ccc(C(F)(F)F)cc1)c1nc2ccccc2[nH]1 the results were Giardia FBPA inh -30%, Shiga toxin inh 12*, CHX counter 59*, LmPK inh 4%, TbPYK inhibitor 1% and Sm TGR block -28%.
`COCCn1c(=O)c(-c2ccc(F)cc2)nc2cncnc21` gave Giardia FBPA inh 2% and TbPYK inhibitor -1%.
Screening COC1OC2COC(c3ccccc3)OC2C(O)C1O (stereo not given) returned Giardia FBPA inh 11%.
CCn1c(C)c(CS(=O)(=O)c2ccccc2)[nH]c1=O was read as Giardia FBPA inh 1%, Shiga toxin inh 108, CHX counter 34*, LmPK inh 9%, TbPYK inhibitor -29% and Sm TGR block 0.028µM*.
N#CC(=C(O)CN1CCN(c2ccccc2F)CC1)c1nc(-c2ccc(Cl)cc2)cs1 was read as TbPYK inhibitor -3%.
Screening Cc1cccn2c(=O)nc(SCC(=O)c3ccccc3)nc12 returned TbPYK inhibitor -1% and Sm TGR block 3%.
Screening CCOc1ccc2[nH]c3c(NCCC(C)C)ncnc3c2c1 returned Giardia FBPA inh -10%, Shiga toxin inh 29, CHX counter 14*, LmPK inh 2%, TbPYK inhibitor 2% and Sm TGR block -10%.
O=Cc1[nH]c2ccccc2c1N(C(=O)CCl)c1ccc([N+](=O)[O-])cc1 was read as Giardia FBPA inh -21%, Shiga toxin inh 11, CHX counter 1, LmPK inh 0%, TbPYK inhibitor -2% and Sm TGR block 3.2µM*.
Screening O=c1c(Br)c(Br)cnn1-c1ccccc1 returned Giardia FBPA inh -3%, Shiga toxin inh -32, CHX counter -9, LmPK inh 3%, TbPYK inhibitor 5% and Sm TGR block 3.2µM*.
O=C(CSc1n[nH]c(-c2ccco2)n1)N1c2ccccc2Sc2ccccc21 was read as Giardia FBPA inh -1%, Shiga toxin inh -8, CHX counter -3, LmPK inh 9%, TbPYK inhibitor 7% and Sm TGR block 35µM*.
Screening O=C(N/N=C/C(Cl)=C/c1ccccc1)c1cnccn1 returned Giardia FBPA inh -4%, Shiga toxin inh 57*, CHX counter 27, LmPK inh -8%, TbPYK inhibitor 1% and Sm TGR block 0%.
`CN(C)C(=O)c1ccc(-c2ccc3ncnc(N4CCOCC4)c3c2)cc1` gave Giardia FBPA inh -2%.
CC1CCc2onc(C(=O)N3CCN(c4ccc(F)cc4)CC3)c2C1 (stereo not given) was read as TbPYK inhibitor -3% and Sm TGR block 0%.
`N/C(=N\OC(=O)c1ccccc1Cl)c1ccccc1` gave Giardia FBPA inh -2%, Shiga toxin inh 70*, CHX counter 35*, LmPK inh 14µM*, TbPYK inhibitor -17% and Sm TGR block -2%.
For Cc1ccccc1-n1c(O)c(/C=N/NC(=O)c2ccccc2O)c(=O)[nH]c1=S the results were Giardia FBPA inh 22%, Shiga toxin inh 76*, CHX counter 46*, LmPK inh 7%, TbPYK inhibitor -20% and Sm TGR block -21%.
`CSc1ccc(/C=N/NC(=O)c2sccc2C)cc1` gave Giardia FBPA inh 0%, Shiga toxin inh 64*, CHX counter 46*, LmPK inh inconclusive, TbPYK inhibitor -16% and Sm TGR block -8%.
For C[C@H](NC(=O)CNC(=O)[C@@H](NC(=O)[C@H](Cc1ccccc1)NC(=O)CNC(=O)CNC(=O)[C@@H](N)Cc1ccccc1)[C@@H](C)O)C(=O)N[C@@H](CCCN=C(N)N)C(=O)N[C@@H](CCCCN)C(=O)N[C@@H](CO)C(=O)N[C@@H](C)C(=O)N[C@@H](CCCN=C(N)N)C(=O)N[C@@H](CCCCN)C(N)=O the results were Giardia FBPA inh 5%, Shiga toxin inh -13 and CHX counter -3.
`CC1(C)C(=O)N(CC(=O)Nc2ccc(OC(F)(F)F)cc2)c2ccccc21` gave TbPYK inhibitor -14% and Sm TGR block 13%.
Screening NC(=O)c1ccc2nc(-c3ccc(Oc4ccc(Cl)cc4)cc3)[nH]c2c1 returned Giardia FBPA inh -12%, Shiga toxin inh 45* and CHX counter 16.
`CC(C)Cn1c(O)c(N=NC(=O)c2cccc(S(=O)(=O)N3CCCCC3)c2)c2ccccc21` gave Giardia FBPA inh 2%, Shiga toxin inh 15, CHX counter -1, LmPK inh 0%, TbPYK inhibitor 5% and Sm TGR block -11%.
`COc1ccc(O)c(C(=O)CC(=O)c2ccccc2C)c1` gave Giardia FBPA inh -5%, Shiga toxin inh 76*, CHX counter 58*, LmPK inh 5%, TbPYK inhibitor 3% and Sm TGR block 18%.
O=C(Cc1ccccc1)Nc1ccc(C(=O)NCc2ccccc2)cc1 was read as Giardia FBPA inh 2%, Shiga toxin inh 10, CHX counter 5, LmPK inh 1%, TbPYK inhibitor 4% and Sm TGR block 5%.
`O=C(OCc1nnc(-c2ccccc2)o1)c1cccnc1Cl` gave Giardia FBPA inh 5%, Shiga toxin inh 26, CHX counter 19*, LmPK inh -5%, TbPYK inhibitor 2% and Sm TGR block 2%.
